Reference: the supplement of paper PMC10849652
Of roughly 7,900 targets only a part is listed; those with a hit were picked by preference. About 0.6% of all pairs of compound and target were hits.

Tests used:
Assay in all cases: log2 fold change, soluble protein after heating vs DMSO (PISA); higher = thermal stabilisation; K562 cells, 10 uM, 30 min; active = over 0.2 and 3.5 SD of the protein, either way, in both replicates (recomputed)
[1] = compound: CC[C@@H]1C(=O)N(C)c2cnc(Nc3ccc(C(=O)NC4CCN(C)CC4)cc3OC)nc2N1C1CCCC1
Method in brief: (§1)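 Quantification of soluble protein used TMTpro 16plex LC-MS/MS, with channel sums equalised. Samples were the supernatant after 21,000xg for 90 min of pooled aliquots from K562 cells (2×10^6 cells/mL) treated with 10 μM compound for 30 min, heated for 3 min over 48°C-58°C, and extracted in PBS with 0.5% NP-40 at 4°C. Values, from duplicates, describe thermal stability against control samples on a log2 fold-change scale.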

[2] = compound: CC[C@@H]1C(=O)N(C)c2cnc(Nc3ccc(C(=O)N[C@H]4CC[C@H](N5CCN(CC6CC6)CC5)CC4)cc3OC)nc2N1C(C)C [volasertib]
Method in brief: as §1

[3] = compound: CC[C@H](C)N1C=C(C2=C(C=C(C=C21)C3=CN=C(C=C3)N4CCNCC4)C(=O)NCC5=C(C=C(NC5=O)C)C)C
Method in brief: as §1

[4] = compound: CCn1c(C(=O)N(C2CC2)C2CC2)cc2c3c(ncn3C)c(Nc3cc(C)n(C)n3)nc21
Method in brief: as §1

[5] = compound: CCn1cc(-c2ccnc3[nH]c(-c4cccc(CN(C)C)c4)cc23)c(-c2ccc(NC(=O)N(C)C)cc2)n1
Method in brief: as §1

[6] = compound: CN(C)CC(=O)Nc1ccc2[nH]c(=O)c3ccccc3c2c1
Method in brief: as §1

[7] = compound: CN(CCOC1=CC=C(C=C1)C[C@H]2C(=O)NC(=O)S2)C3=CC=CC=N3 (racemic) [rosiglitazone]
Method in brief: as §1

[8] = compound: CN1C2=C(C3=C1C(=O)N(N=C3)CC4=CC(=CC=C4)N)SC(=C2)S(=O)C
Method in brief: as §1

[9] = compound: CN1CCC(CNc2ccc3ncc(-c4cccc(OC(F)(F)F)c4)n3n2)CC1
Method in brief: as §1

[10] = compound: CN1CCN(CCOc2cc(OC3CCOCC3)c3c(Nc4c(Cl)ccc5c4OCO5)ncnc3c2)CC1 [saracatinib]
Method in brief: as §1

[11] = compound: CN1CCN(c2nc(C3=C(c4c[nH]c5ccccc45)C(=O)NC3=O)c3ccccc3n2)CC1 [sotrastaurin]
Method in brief: as §1

[12] = compound: CN1CC[C@H](c2c(O)cc(O)c3c(=O)cc(-c4ccccc4Cl)oc23)[C@H](O)C1 [alvocidib]
Method in brief: as §1

[13] = compound: CN1CCc2c(c3ccccc3n2Cc2ccc(C(=O)NO)cc2)C1 [Tubastatin A]
Method in brief: as §1

[14] = compound: CNC(=O)C1=CC=CC=C1NC2=NC(=NC=C2Cl)NC3=C(C=C(C=C3)N4CCOCC4)OC
Method in brief: as §1

[15] = compound: CNC(=O)c1ccc(Nc2ncc(C(F)(F)F)c(NCc3nccnc3N(C)S(C)(=O)=O)n2)cc1 [defactinib]
Method in brief: as §1

[16] = compound: CNCc1ccc(-c2[nH]c3cc(F)cc4c3c2CCNC4=O)cc1 [rucaparib]
Method in brief: as §1

[17] = compound: CNc1nc(-c2ccc3c(N)n[nH]c3c2)cc(N2C[C@@H](C(=O)NC3CCCCC3)CC[C@H]2C)n1
Method in brief: as §1

[18] = compound: COC(=O)N[C@@H](C)CNc1nccc(-c2cn(C(C)C)nc2-c2cc(Cl)cc(NS(C)(=O)=O)c2F)n1 [encorafenib]
Method in brief: as §1

[19] = compound: COC(=O)[C@H](CCSC)NC(=O)C1=C(C=C(C=C1)NC[C@H](CS)N)C2=CC=CC=C2
Method in brief: as §1

[20] = compound: CC[C@H](C)[C@@H](C(=O)N[C@@H]([C@@H](C)O)C(=O)N[C@@H](CC(C)C)C(=O)[C@]1(CO1)C)NC(=O)[C@H]([C@@H](C)CC)N(C)C(=O)C [epoxomicin]
Method in brief: as §1

Measured: log2 fold change

MRFAP1 (UniProt Q9Y605)
Chain of UniProt Q9Y605 (Q9Y605 whole entry, looked up): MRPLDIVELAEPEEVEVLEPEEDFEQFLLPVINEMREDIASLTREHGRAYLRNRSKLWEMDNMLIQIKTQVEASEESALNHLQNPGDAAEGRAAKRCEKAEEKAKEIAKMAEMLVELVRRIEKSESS
inactive: [1] -0.107 | [2] -0.386 | [3] 0 | [4] 0.029 | [5] 0.022 | [6] 0.242 | [7] 0.048 | [8] -0.08 | [9] -0.032 | [10] -0.118 | [11] 0.102 | [12] -0.097 | [13] 0.329 | [14] -0.003 | [15] -0.051 | [16] -0.099 | [17] -0.002 | [18] 0.141 | [19] -0.027

NMU (UniProt P48645)
Chain of UniProt P48645 (P48645 whole entry, looked up): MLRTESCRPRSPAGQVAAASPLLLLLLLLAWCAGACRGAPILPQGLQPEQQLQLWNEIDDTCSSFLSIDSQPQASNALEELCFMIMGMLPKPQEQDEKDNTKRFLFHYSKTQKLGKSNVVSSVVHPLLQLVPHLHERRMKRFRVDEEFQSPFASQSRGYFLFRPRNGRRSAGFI
inactive: [1] 0.094 | [2] 0.072 | [3] 0 | [20] 0.077 | [4] -0.044 | [5] 0.008 | [6] -0.017 | [7] -0.021 | [8] -0.008 | [9] 0.271 | [10] -0.017 | [12] 0.044 | [13] 0.149 | [14] -0.055 | [15] -0.08 | [16] -0.076 | [17] -0.09 | [18] 0.034 | [19] -0.042

MLST8 (UniProt Q9BVC4)
inactive: [1] -0.22 | [3] 0.05 | [20] -0.02 | [4] -0.099 | [6] 0.109 | [7] -0.029 | [8] -0.016 | [10] -0.124 | [11] -0.003 | [12] -0.034 | [13] 0.124 | [14] -0.116 | [15] -0.092 | [16] 0.099 | [17] 0.014 | [18] 0.101 | [19] -0.106
active: [2] -0.353

NPC1 (UniProt O15118)
Chain of UniProt O15118 (O15118 whole entry, looked up): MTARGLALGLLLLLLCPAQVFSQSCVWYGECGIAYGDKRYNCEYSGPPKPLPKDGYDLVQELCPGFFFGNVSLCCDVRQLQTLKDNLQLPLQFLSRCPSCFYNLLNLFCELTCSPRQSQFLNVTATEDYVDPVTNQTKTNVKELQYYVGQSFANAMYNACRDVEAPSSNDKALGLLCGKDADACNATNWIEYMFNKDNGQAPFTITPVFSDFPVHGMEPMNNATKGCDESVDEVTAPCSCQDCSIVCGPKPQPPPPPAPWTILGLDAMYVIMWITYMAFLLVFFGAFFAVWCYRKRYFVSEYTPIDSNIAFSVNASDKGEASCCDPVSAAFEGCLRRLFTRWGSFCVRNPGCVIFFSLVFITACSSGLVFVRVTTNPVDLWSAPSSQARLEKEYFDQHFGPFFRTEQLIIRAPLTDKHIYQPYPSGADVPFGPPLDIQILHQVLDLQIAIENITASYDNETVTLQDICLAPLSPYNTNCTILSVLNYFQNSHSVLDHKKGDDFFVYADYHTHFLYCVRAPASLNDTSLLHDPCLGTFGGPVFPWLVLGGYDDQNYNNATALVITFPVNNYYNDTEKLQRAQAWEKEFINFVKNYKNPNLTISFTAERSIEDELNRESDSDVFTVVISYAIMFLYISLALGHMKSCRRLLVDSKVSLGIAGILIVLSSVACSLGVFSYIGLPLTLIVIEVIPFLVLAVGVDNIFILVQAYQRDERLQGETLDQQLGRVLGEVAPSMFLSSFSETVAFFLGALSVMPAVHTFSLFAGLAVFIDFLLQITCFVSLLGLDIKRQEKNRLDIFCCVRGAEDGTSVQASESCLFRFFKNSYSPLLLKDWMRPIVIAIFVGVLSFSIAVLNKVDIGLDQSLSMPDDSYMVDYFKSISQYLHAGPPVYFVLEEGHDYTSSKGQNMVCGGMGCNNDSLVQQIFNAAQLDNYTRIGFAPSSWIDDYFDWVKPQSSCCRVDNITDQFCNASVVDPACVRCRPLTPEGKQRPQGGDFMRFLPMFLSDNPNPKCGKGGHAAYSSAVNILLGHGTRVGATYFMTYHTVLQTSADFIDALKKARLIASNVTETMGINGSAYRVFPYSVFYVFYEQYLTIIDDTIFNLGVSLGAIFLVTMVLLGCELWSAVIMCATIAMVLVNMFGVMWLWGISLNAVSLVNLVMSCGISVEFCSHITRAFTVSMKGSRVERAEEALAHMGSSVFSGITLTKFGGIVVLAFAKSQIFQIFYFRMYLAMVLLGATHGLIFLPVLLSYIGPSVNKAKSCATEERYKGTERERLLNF
inactive: [1] -0.016 | [2] -0.072 | [3] -0.031 | [20] -0.02 | [4] 0.009 | [5] 0.005 | [6] -0.029 | [7] -0.018 | [8] 0.004 | [9] 0.012 | [10] 0.077 | [11] 0.007 | [12] 0.041 | [13] -0.045 | [14] 0.02 | [15] 0.01 | [16] -0.147 | [17] -0.049 | [18] -0.012 | [19] -0.006

NKAP (UniProt Q8N5F7)
inactive: [1] 0.026 | [2] -0.3 | [3] 0.082 | [20] -0.109 | [4] -0.028 | [5] 0.092 | [6] 0.052 | [7] 0.024 | [8] -0.025 | [9] -0.164 | [10] 0.067 | [12] -0.142 | [13] 0.093 | [14] -0.296 | [15] 0.092 | [16] 0.055 | [17] 0.085 | [18] 0.149 | [19] 0.039

MRPS16 (UniProt Q9Y3D3)
inactive: [1] 0.012 | [2] -0.088 | [3] 0.018 | [20] 0.041 | [4] 0.047 | [5] -0.116 | [6] 0.046 | [7] -0.071 | [9] 0.052 | [11] -0.039 | [12] -0.098 | [13] 0.008 | [14] -0.115 | [15] 0.043 | [16] 0.084 | [18] 0.138 | [19] 0

NISCH (UniProt Q9Y2I1)
inactive: [1] -0.349 | [3] 0.025 | [20] 0.05 | [4] -0.252 | [5] -0.121 | [6] 0.02 | [7] 0.103 | [8] 0.086 | [10] -0.037 | [11] -0.066 | [12] -0.054 | [13] -0.022 | [14] -0.141 | [15] -0.128 | [16] -0.041 | [17] -0.072 | [18] 0.093 | [19] -0.12
active: [2] -0.487 | [9] -0.518

NUDT7 (UniProt P0C024)
inactive: [3] 0.187 | [20] -0.067 | [4] 0.058 | [5] -0.055 | [7] 0.038 | [9] 0.322 | [11] 0.035 | [13] -0.045 | [14] 0.052

NA, A0A494C071
Chain of NA, A0A494C071 (A0A494C071 whole entry, looked up): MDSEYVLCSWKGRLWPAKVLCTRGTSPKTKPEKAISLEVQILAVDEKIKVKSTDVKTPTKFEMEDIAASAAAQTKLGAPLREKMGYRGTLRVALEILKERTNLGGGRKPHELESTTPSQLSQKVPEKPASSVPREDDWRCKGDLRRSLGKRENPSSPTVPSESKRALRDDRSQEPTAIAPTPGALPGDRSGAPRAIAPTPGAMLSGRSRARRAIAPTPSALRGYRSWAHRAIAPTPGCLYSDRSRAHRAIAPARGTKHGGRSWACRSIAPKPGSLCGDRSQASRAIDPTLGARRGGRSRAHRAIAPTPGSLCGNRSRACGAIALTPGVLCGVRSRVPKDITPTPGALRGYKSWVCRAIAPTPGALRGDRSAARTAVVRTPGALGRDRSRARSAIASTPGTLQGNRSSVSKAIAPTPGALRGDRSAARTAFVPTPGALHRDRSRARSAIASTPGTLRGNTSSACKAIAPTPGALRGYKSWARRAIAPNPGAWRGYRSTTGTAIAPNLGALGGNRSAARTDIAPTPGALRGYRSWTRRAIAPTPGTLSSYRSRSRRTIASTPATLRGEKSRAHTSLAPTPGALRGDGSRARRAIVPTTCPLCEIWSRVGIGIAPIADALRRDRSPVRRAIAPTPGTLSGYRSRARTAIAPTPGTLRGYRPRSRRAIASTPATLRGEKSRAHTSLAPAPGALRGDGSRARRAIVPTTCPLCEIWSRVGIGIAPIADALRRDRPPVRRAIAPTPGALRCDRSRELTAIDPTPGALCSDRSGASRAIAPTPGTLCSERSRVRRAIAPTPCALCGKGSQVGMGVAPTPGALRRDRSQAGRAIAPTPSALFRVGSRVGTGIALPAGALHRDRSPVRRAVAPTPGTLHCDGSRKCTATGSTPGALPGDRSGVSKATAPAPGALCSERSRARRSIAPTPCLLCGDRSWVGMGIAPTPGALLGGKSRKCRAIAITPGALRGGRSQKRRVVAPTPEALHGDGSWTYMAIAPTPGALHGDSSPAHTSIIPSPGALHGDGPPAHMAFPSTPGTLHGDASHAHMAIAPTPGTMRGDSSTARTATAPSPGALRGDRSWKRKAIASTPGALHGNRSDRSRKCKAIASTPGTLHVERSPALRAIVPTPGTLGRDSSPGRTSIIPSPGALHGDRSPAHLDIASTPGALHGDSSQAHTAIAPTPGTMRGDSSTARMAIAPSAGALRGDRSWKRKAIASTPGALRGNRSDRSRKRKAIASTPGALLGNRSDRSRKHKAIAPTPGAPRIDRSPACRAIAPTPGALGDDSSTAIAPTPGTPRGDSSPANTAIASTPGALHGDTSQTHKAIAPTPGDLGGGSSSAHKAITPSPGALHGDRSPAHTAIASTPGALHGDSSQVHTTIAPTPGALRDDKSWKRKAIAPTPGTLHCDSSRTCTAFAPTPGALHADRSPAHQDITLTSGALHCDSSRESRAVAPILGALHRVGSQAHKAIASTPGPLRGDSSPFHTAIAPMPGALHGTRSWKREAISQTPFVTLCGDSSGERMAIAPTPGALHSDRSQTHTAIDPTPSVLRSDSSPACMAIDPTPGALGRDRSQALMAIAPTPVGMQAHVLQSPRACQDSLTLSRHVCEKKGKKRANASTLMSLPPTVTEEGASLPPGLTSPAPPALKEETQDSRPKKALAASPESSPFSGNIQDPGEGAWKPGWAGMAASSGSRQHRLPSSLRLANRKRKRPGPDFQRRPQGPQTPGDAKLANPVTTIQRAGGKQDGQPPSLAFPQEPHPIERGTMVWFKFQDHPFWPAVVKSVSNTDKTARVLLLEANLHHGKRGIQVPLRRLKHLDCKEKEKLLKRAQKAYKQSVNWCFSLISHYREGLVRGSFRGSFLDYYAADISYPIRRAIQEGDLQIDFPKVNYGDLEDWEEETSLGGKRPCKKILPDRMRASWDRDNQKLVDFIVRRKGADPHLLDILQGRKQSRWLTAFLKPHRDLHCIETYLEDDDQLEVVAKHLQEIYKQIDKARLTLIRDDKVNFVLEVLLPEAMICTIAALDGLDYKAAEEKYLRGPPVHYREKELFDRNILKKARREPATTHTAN
active: [1] -1.54 | [9] -1.73
inactive: [3] 0.38 | [20] -0.11 | [5] 0.189 | [6] -0.122 | [7] 0.125 | [8] -0.028 | [10] 0.033 | [12] 0.062 | [13] -0.197 | [15] 0.044 | [16] -0.359 | [17] -0.062 | [18] 0.027 | [19] 0.124

MYH16 (UniProt Q9H6N6)
Chain of UniProt Q9H6N6 (Q9H6N6 whole entry, looked up): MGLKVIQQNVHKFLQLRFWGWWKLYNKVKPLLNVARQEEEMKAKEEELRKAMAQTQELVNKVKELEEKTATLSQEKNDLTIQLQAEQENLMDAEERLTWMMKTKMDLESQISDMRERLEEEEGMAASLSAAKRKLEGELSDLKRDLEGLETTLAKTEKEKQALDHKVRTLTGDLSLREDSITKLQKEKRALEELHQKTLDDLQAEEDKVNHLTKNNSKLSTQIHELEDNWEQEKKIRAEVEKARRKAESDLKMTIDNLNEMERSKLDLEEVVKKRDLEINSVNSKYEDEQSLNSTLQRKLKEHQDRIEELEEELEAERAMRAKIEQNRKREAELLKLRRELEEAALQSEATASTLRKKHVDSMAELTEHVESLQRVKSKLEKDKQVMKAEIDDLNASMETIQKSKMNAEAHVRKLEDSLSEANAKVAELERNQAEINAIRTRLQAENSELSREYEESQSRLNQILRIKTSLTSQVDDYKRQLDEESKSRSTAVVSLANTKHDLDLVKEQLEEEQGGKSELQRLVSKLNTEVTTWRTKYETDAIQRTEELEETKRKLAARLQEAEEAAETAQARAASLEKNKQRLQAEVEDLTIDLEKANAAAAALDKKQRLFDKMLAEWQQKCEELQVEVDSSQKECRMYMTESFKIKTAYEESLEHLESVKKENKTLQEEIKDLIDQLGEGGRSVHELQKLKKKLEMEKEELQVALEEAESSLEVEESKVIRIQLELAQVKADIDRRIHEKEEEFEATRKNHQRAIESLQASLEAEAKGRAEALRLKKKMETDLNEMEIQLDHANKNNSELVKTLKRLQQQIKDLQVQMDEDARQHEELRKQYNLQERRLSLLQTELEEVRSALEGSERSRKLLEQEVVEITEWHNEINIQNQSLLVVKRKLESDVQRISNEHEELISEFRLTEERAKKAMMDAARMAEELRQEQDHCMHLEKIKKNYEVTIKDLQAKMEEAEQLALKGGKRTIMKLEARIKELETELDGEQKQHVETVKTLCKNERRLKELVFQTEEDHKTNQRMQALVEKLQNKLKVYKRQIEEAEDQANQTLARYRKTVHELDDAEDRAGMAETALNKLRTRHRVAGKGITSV
inactive: [2] 0.077 | [3] 0.156 | [4] 0.029 | [5] -0.067 | [6] 0.011 | [7] 0.065 | [9] 0.26 | [11] -0.224 | [12] 0.138 | [13] -0.069 | [14] -0.075 | [15] 0.013 | [19] -0.171

PACRGL (UniProt Q8N7B6)
inactive: [11] -0.075

OGFOD2 (UniProt Q6N063)
Chain of UniProt Q6N063 (Q6N063 whole entry, looked up): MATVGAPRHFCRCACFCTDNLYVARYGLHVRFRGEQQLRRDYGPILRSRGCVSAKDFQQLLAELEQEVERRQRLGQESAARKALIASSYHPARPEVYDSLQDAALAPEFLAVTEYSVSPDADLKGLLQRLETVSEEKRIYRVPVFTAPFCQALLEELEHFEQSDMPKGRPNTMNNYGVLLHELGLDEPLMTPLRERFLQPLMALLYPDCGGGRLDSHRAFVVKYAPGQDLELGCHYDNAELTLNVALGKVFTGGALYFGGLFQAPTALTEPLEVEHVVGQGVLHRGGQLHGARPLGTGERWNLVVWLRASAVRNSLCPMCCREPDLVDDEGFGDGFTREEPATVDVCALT
inactive: [1] -0.007 | [3] -0.019 | [20] 0.08 | [4] -0.033 | [6] 0.035 | [7] -0.027 | [8] 0.147 | [9] -0.112 | [10] 0.095 | [12] -0.035 | [13] -0.08 | [14] 0.094 | [15] -0.076 | [16] -0.029 | [17] 0.009 | [18] 0.133 | [19] 0.032
active: [5] -0.372

NIPSNAP2 (UniProt C9J7B1)
inactive: [7] -0.065 | [11] -0.073

NA (UniProt J3KR12)
inactive: [3] -0.021 | [20] 0.079 | [7] 0.148

MYO19 (UniProt Q96H55)
inactive: [2] 0.007 | [3] 0.011 | [20] 0.097 | [4] -0.138 | [5] -0.215 | [6] -0.081 | [7] 0.121 | [8] 0.076 | [9] 0.404 | [10] -0.066 | [12] 0.001 | [14] -0.046 | [15] 0.093 | [17] 0.09 | [19] 0.103

MITF (UniProt O75030)
inactive: [1] 0.014 | [3] 0.02 | [4] -0.051 | [5] 0.044 | [6] -0.231 | [9] -0.046 | [11] -0.08 | [14] 0.034 | [15] 0.111 | [16] -0.186 | [18] -0.058 | [19] 0.064

ORC3 (UniProt Q9UBD5)
inactive: [1] -0.167 | [16] 0.061 | [18] 0.032

NAP1L1 (UniProt B7Z9C2)
inactive: [1] -0.118 | [3] -0.008 | [4] -0.132 | [5] 0 | [6] -0.244 | [7] 0.146 | [8] -0.053 | [9] -0.152 | [10] -0.168 | [14] 0.041 | [15] -0.117 | [16] -0.041 | [17] -0.706 | [18] -0.114 | [19] -0.007

MOB3B (UniProt Q86TA1)
active: [2] -0.633
inactive: [3] -0.045 | [4] 0.149 | [5] -0.016 | [6] 0.034 | [7] 0.202 | [9] -0.159 | [12] -0.428 | [13] -0.03 | [14] -0.324 | [15] -0.252 | [19] 0.078

OPHN1 (UniProt O60890)
inactive: [1] 0.036 | [3] -0.016 | [20] 0.043 | [4] -0.019 | [5] -0.143 | [7] 0.121 | [8] 0.108 | [9] -0.095 | [10] -0.033 | [11] 0.011 | [12] 0.094 | [13] -0.008 | [14] -0.036 | [16] -0.011 | [17] -0.01 | [18] 0.038
